# Assay outcomes: PubChem, National Center for Advancing Translational Sciences (NCATS)
# NS1 inh: influenza NS1 inhibition; Potency, µM (doses to about 46.1 µM), inactives show top-dose activity, positive = more growth; 0.4% of 270,000 active; further: potency means the concentration at half of the fitted maximal effect; actives are rising curves; nearly all actives have a fitted effect of over 50% in size
#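 Compounds were scored for reversing the slow growth caused by influenza A NS1 in S. cerevisiae, measured by optical density at 600 nm. Assay medium contained 2% galactose at pH 6.0; NS1-free yeast of the same strain were the positive control.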
# SARS PLP yeast: inhibitors of SARS-CoV papain-like protease in yeast. Potency, µM (series often up to 32.9 µM), for the others: at the highest dose activity, positive = growth rescue, usual class: activators. S. cerevisiae expressing SARS-CoV PLpro, growth rescue. AID 485353. 0.19% of 330,000 active; further: potency means the concentration at half of the fitted maximal effect; 0% is about no effect; nearly all actives have a fitted effect of over 55% in size
# Pf growth 48h: P. falciparum growth inhibition at 48 hours (one generation). P. falciparum luciferase growth in erythrocytes, 48 h. Potency, µM (titrated, usually from 28.7 µM), for the others: at the highest dose activity change, negative = inhibition, usual class: inhibitors. 5.9% of 310,000 active; active means well fitted inhibition curve with a large enough effect; inconclusive means small, poorly fitted or top-dose-only effect, or another doubt; inactive means no such curve, though single readings can be large or run the other way; further: potency means the concentration at half of the fitted maximal effect; on the % scale 0 is the no-effect control and ±100 the full control effect
#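 Luciferase-expressing parasites in RBCs, 2% Hct / 0.1% parasitemia final; RPMI 1640 + 0.5% Albumax; 37 C, 5% CO2, one generation; luminescence read-out, lower signal = inhibition.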
# Shiga inhibitor: Shiga toxin inhibition. inhibition, % at 38.7 µM. AID 2315. Vero cells, Shiga toxin protein synthesis inhibition reporter. 9.2% of 290,000 active; in the data active means inhibition mostly above about 28%, no sharp cut-off; inactive means mostly below about 43%; further: 0% is about no effect
# Cycloheximide cs: counter-screen for Shiga toxin inhibitors: cycloheximide protein synthesis inhibition | max response, % | 12% of 300,000 active | AID 2314 | cell reporter, cycloheximide protein synthesis inhibition counterscreen; in the data active means max response mostly above about 13%, no sharp cut-off; inactive means mostly below about 14%; further: read at 38.3 µM for the half of the compounds with a filed dose; 0% is about no effect
# Pf growth 96h: P. falciparum growth inhibition at 96 hour, primary screen for plastid delayed-death inhibitors; P. falciparum luciferase reporter growth, 96 h; Potency, µM (series often up to 28.7 µM), for the others: at the highest dose activity change, negative = inhibition, actives largely listed as inhibitors; 6.9% of 320,000 active; AID 504834; active means well fitted inhibition curve with a large enough effect; inconclusive means small, poorly fitted or top-dose-only effect, or another doubt; inactive means no such curve, though single readings can be large or run the other way; further: potency means the concentration at half of the fitted maximal effect; on the % scale 0 is the no-effect control and ±100 the full control effect
#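 Luminescence readout: decreased luciferase signal marks inhibited growth of reporter-expressing P. falciparum in infected red cells (2% hematocrit, 0.05% parasitemia final), exposed to compound two generations (96 h, 37 C, 5% CO2).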
# An asterisk follows results filed as active; ? = inconclusive; · = no result shown. Most compounds without a hit are left out; they make up all but 21% or so of the library. Unless noted, the call rests on the fitted dose curve.
SMILES,NS1 inh,SARS PLP yeast,Pf growth 48h,Shiga inhibitor,Cycloheximide cs,Pf growth 96h
Cc1ccn2c(CN(C)CCn3nc(C)cc3C)c(C(=O)N3CCCCCC3)nc2c1,1%,2%,?,7,3,31%
O=C1N=C(N2CCCCC2)S/C1=C\c1ccc(Cl)cc1,-7%,-2%,?,·,2,?
Cc1cccc(C)c1OCC(O)CNS(=O)(=O)c1ccccc1C(=O)N1CCCCC1 (stereo not drawn),-8%,22%,?,-6,-1,12µM*
COCCNCCCCOc1ccccc1-c1ccccc1,15%,-10%,?,5,8,35%
COc1cc(NC(=O)COc2ccc(F)cc2)nc(OC)n1,-16%,-1%,12%,7,0,13µM*
CC1=NNC(=O)C1CC(=O)N/N=C/c1sccc1C (stereo not drawn),0%,3%,80%,1,12,45%
O=C(Nc1ccc(Oc2cccnc2)cc1)c1ccccc1Cl,-8%,-17%,14%,2,27*,?
O=C1N=C(N2CCCC2)S/C1=C\c1ccccc1,-5%,-7%,15µM*,39,6,?
CCc1ccc(OC(=O)c2ccn(CC)n2)cc1,-58%,12%,5%,150*,40*,?
NC(N)=N/N=C/c1ccc(Cl)c(Cl)c1,4%,2%,?,-14,1,?
Cn1c(=O)n(C)c2cc(/C=N/NC(N)=S)ccc21,·,6%,-10%,16,-4,33%
COc1cc(N2CCCC2)c(OC)cc1/C=C(/C#N)c1ccc(F)cc1,2%,-6%,10µM*,12,-1,-26%
O=C(O)c1ccc(/C=C2\SC(=S)N(NC(=O)c3ccccc3[N+](=O)[O-])C2=O)cc1,5%,1%,20%,-5,5,?
Cc1ccc(NC(=O)CC(C)c2ccccc2)cc1S(=O)(=O)N1CCOCC1 (stereo not drawn),·,-5%,·,·,·,·
COC(=O)c1cc(CNC(=O)CCCSc2ccccc2)ccc1OC,1%,16%,1%,21,23*,71%
COC(=O)c1ccc2c(c1)C(=O)/C(=C/c1ccc(O)cc1)O2,3%,-2%,60%,65*,20,20%
Oc1ccc(C2Nc3cccc4cccc(c34)N2)c(O)c1,4%,-10%,6.6µM*,21,-1,1.5µM*
CN(C)S(=O)(=O)c1ccc(C(=O)Nc2ccccc2C(=O)O)cc1,-6%,-29%,-12%,10,-3,13µM*
CCC(=O)O[C@]1(C(=O)CCl)[C@@H](C)CC2C3C[C@H](F)C4=CC(=O)C=CC4(C)[C@@]3(F)C(O)CC21C (stereo partly drawn),·,·,1.9µM*,·,·,-13%
CN(CCOCCOc1ccc2ccccc2c1)Cc1ccccc1,-84%,-4%,·,9,8,15µM*
CC(C)(C)OC(=O)NC1CC2CCCC(C1)N2Cc1ccccc1 (stereo not drawn),28%,11%,?,5,1,?
O=C(NCCN1CCOCC1)c1cc(-c2cccc(O)c2)on1,-5%,-4%,38%,23,10,155%
CN(C)S(=O)(=O)c1ccc(Cl)c(C(=O)NCCNC(=O)c2cc(S(=O)(=O)N(C)C)ccc2Cl)c1,0%,14%,·,13,-1,-15%
CCN1C(=O)C2(Nc3ccccc3-c3nc4ccccc4n32)c2cc(OC)ccc21 (stereo not drawn),6%,9%,9.3µM*,-24,-4,5%
CC(=O)OCC(=O)[C@@]1(O)CC[C@H]2[C@@H]3CCC4=CC(=O)C=C[C@]4(C)[C@@]3(F)[C@@H](O)C[C@@]21C,·,·,0%,·,·,0%
SMILES,NS1 inh,SARS PLP yeast,Pf growth 48h,Shiga inhibitor,Cycloheximide cs,Pf growth 96h
CCOC(=O)c1ccc(NC(=O)CC2SCCNC2=O)cc1 (stereo not drawn),-1%,-4%,128%,96*,38*,115%
Cc1ccc(N2C(=O)N(CC(=O)Nc3c(C)cc(C)cc3Cl)C(=O)C2C)cc1 (stereo not drawn),·,8%,?,·,·,2%
CCOC(=O)C1(CCc2ccccc2)CCN(Cc2ccc(NC(C)=O)cc2)CC1,12%,0%,?,-5,-3,4.1µM*
CCCn1c(CN2CCN(c3cccc(Cl)c3)CC2)nc2c1c(=O)n(C)c(=O)n2C,-2%,17%,·,-31,-8,-23%
O=C(CO/N=C/c1ccccc1)Nc1c(F)c(F)c(F)c(F)c1F,·,0%,5%,-9,3,13%
CCOC(=O)C1(CCOc2ccccc2)CCN(CC=C(C)C)CC1,10%,4%,116%,20,-3,-81%
O=C1CCCCC1C(O)c1ccc(Cl)cc1 (stereo not drawn),5%,6%,16%,-5,-3,0%
N=C1/C(=C/c2cccn2Cc2ccc(Cl)cc2)C(=O)N=C2SC=CN12,-2%,-10%,?,-9,-2,-19%
N=c1n(CCN2CCOCC2)c2ccccc2n1CC(=O)c1ccc(Cl)c(Cl)c1,-163%,-25%,12µM*,11,24*,0.47µM*
COc1cccc(C2=NOC(C(=O)NCc3ccccc3)C2)c1 (stereo not drawn),-31%,-2%,-2%,23,13,4.1µM*
COc1ccc(CN(C(=O)c2cc3ccccc3oc2=O)C2CCS(=O)(=O)C2)cc1 (stereo not drawn),-4%,4%,-11%,62*,32*,17%
Cc1nc(SC(C)C(=O)NCC2CCCO2)c2cc(-c3ccccc3)sc2n1 (stereo not drawn),·,-7%,?,·,·,?
CCCOc1ccc(OCCSc2ncccn2)cc1,-9%,-6%,209%,81*,44*,25%
CCOC(=O)C1CCN(C(=O)/C=C/c2ccccc2OC)CC1,-13%,-2%,·,3,6,-14%
COc1ccc(OCc2cccc(C(=O)NN)c2)cc1,11%,-6%,343%,140*,124*,197%
COCCn1c(C)cc(C(=O)COC(=O)CCS(=O)(=O)c2ccc(C)cc2)c1C,·,·,1%,·,·,-7%
NC(=O)CC(NC(=O)c1cccc(Br)c1)c1ccc(NCCN2CCOCC2)c([N+](=O)[O-])c1 (stereo not drawn),-3%,1%,-19%,-5,-6,0%
COc1cc(CC(=O)OCC(=O)Nc2cccc([N+](=O)[O-])c2)cc(OC)c1OC,-5%,10%,5%,-15,-3,57%
CCN1C(=O)c2cccc3c(NC(=O)c4ccc(S(=O)(=O)N5CCOCC5)cc4)ccc1c23,-3%,3%,?,12,-2,·
Cc1ccc(C2=Nc3ccccc3SC(c3cccc([N+](=O)[O-])c3)C2)cc1 (stereo not drawn),-58%,-7%,32%,70*,35*,?
Cn1c(=O)c2c(nc(NCc3ccco3)n2C/C=C/c2ccccc2)n(C)c1=O,-35%,0%,8.3µM*,5,-3,9.3µM*
COc1ccc(NC(=O)c2[nH]ncc2[N+](=O)[O-])cc1,·,-3%,204%,64,26*,-6%
COc1ccc(C2CC(=O)N(C)c3ccccc3S2)cc1 (stereo not drawn),·,-6%,53%,124*,38*,-15%
CCN(CC)S(=O)(=O)c1cccc(C(=O)OCC(=O)NCc2ccccc2OC)c1,·,-1%,?,·,·,15%
CCOC(=O)c1[nH]c(C)c(C(=O)N2CCN(c3ccc(OC)cc3)CC2)c1C,·,3%,10%,-1,1,-17%
CC(=O)Nc1ccc(S(=O)(=O)n2nc(-c3ccc(C)cc3)nc2N)cc1,-1%,5%,-14%,14,8,1.7µM*
